p53 reactivator: restores transcriptional activity of mutant p53 | H1299 p53-A138V BP100-luciferase reporter, luminescence, 24 h | Potency, µM (doses to about 92.2 µM), for the others: top-dose activity change, positive = activation, hits mostly activators | hit rate 0.063% among 320,000; also: potency is read from the fitted curve at half-maximal effect; % of control where 0% means no effect; nearly all actives have a fitted effect of over 45% in size
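p53-null H1299 cells stably carrying temperature-sensitive p53-A138V and a BP100-luciferase reporter were pinned with compounds (4-point, 1:5 series) and held 24 hrs at 37 deg C. Luminescence was read 10 min after detection reagent.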
BRCA1 expr up: activators of BRCA1 expression; hit rate 1.1% among 380,000; Potency, µM (series often up to 46.1 µM), for the others: top-dose activation, hits mostly activators; MCF7-BRCA1-FFLuc reporter, luminescence, 48 h; response scale: scaled: vehicle 0%, 10 µM genistein 100%; also: potency is read from the fitted curve at half-maximal effect; nearly all actives have a fitted effect of over 80% in size
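MCF7-BRCA1-FFLuc cells, 2000/well in phenol-red-free MEM, attached 2 h then treated 48 h at 37 C. Luciferase luminescence read 15 min after reagent; normalized to genistein maximum activation (10microM) and DMSO, concentration-response fitted.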
PTHR1 ag: activates the human parathyroid hormone receptor PTHR1 | HEK293 GP2 PTHR1 cells, GloSensor cAMP luminescence, 1 h | Potency, µM (titrated, usually from 115 µM), for inactives: top-dose activation, most hits filed as activators | hit rate 0.075% among 410,000 | AID 743266; also: potency is read from the fitted curve at half-maximal effect; nearly all actives have a fitted effect of over 55% in size
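HEK-293-derived GP2 cells expressing PTHR1 and a GloSensor cAMP reporter, 3,000/well, plated overnight, given luciferin plus IBMX (each 0.5 mM as added) for 1 h at 37 °C, then compound for 1 h at 37 °C. Luminescence was read after 15 min at room temperature.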
RGS4 inh: inhibitors of human regulator of G protein signaling 4 | P49798 | Transcreener GDP fluorescence polarization, RGS4-accelerated GTP hydrolysis | Potency, µM (titrated, usually from 114 µM), for inactives: at the top dose activity change, negative = inhibition, usual class: inhibitors | hit rate 0.039% among 390,000; also: potency is read from the fitted curve at half-maximal effect; % is scaled to controls: 0 for no effect and ±100 for the full control effect; nearly all actives have a fitted effect of over 75% in size
Target sequence (P49798 whole entry, looked up): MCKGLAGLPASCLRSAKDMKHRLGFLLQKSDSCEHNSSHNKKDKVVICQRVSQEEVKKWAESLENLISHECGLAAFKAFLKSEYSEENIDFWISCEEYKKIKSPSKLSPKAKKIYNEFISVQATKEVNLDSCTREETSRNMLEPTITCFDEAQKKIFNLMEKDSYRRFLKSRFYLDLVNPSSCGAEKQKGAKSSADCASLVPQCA
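MLSMR compounds (23 nl, pin-transferred) preincubated 10 min at room temperature with a 500nM (2x) first reagent, then RGS4 at 900nM (2x) plus Transcreener GDP mix added; fluorescence polarization (620/688 nm) read before and after 90 min at 30 °C.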
LDHA inh: blocks human lactate dehydrogenase A; P00338; purified LDHA, NADH/diaphorase-resazurin fluorescence; active compounds read low; activity change, % (values are at about 110 or 230 µM); hit rate 0.15% among 480,000; in the data active = activity change below about -30%; inconclusive = mostly about -25% to -30%;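 also: plate controls were DMSO wells for no effect and wells without enzyme for full effect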
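Human LDH5 (2 nM) was incubated with 0.06 mM NADH and 0.2 mM pyruvate for 5 min at room temperature in Tris pH 7.4. Remaining NADH was coupled through diaphorase/resazurin, and resorufin fluorescence was read at 0 and 20 min.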
Active calls of the source: *; i = inactive; u = inconclusive; x = not tested or not shown; ! = a repeat was not active; [ ] = another dose, or the depositor's remark. Shown are actives, neighbours in structure and some others; about 1.1% of the full set was active somewhere. Unless noted, calls follow the shape of the dose curve; as a rule, active = well fitted curve in the direction sought with a large enough effect; inconclusive = small, poorly fitted or top-dose-only effect, or another doubt; inactive = no such curve, though single readings can be large; an effect the other way counts as inactive or inconclusive.

SMILES | p53 reactivator | BRCA1 expr up | PTHR1 ag | RGS4 inh | LDHA inh
COCCN(C(=O)C1CCN(C(=O)c2ccccc2C)CC1)c1c(N)n(CC(C)C)c(=O)[nH]c1=O | -2% | 0% | i | -29% | -47*
CSc1ccccc1NC(=O)CSc1cc(C)c2ccccc2n1 | x | x | x | x | -6
CC(=O)C1CCCN(C(=O)c2ccc3oc(CCc4ccccc4)nc3c2)C1 (configuration not stated) | u | 0% | -61% | -2%[56.9 µM] | -5
OC(c1ccccc1)c1nc(/C=C/c2ccccc2)cs1 (configuration not stated) | x | 10µM* | -7% | x | 1
Cc1cc2ccccc2c(=O)[nH]1 | 9% | 1% | 5%[57.5 µM] | 4% | 1
Cn1c(SCc2ccccc2)nnc1-c1cnccn1 | 28% | u | 19%[57.5 µM] | -19% | -3
CSc1ccccc1-c1nnc(-c2ccc(Cl)cc2Cl)o1 | u | 7.9µM* | -23% | -37% | 0
CCN(CC)c1ccc(NC(=O)c2cnc3ccccc3n2)cc1 | x | x | x | x | -2
CCn1c(SCC(O)c2ccccc2)nnc1-c1ccccc1 (configuration not stated) | 21% | 11µM* | i | 23% | -3
Cc1ccc(NC(=O)N2CCc3ccccc3C2)cc1C | 20% | 10µM* | -7% | -23% | -1
CCc1n[nH]c(=S)n1/N=C/c1ccc(NC(C)=O)cc1 | 0% | -5% | -20% | -35% | 1
Cc1ccc(C(=O)NCCc2ccccc2)cc1S(=O)(=O)N1CCOCC1 | u | 11µM* | -32% | 8% | -6
CCCCCCCCCCCCCCCCNC(=O)CC#N | x | x | x | x | -5
CCc1nnc(NC(=O)CSc2ccc(-c3ccc(-n4cccn4)cc3)nn2)s1 | 11% | 10µM* | -24% | -12% | -4
O=C(Nc1nc2c(s1)CN(Cc1ccccc1)CC2)C1CCCC1 | 8% | 73% | i | -12% | -3
Nc1nc(SCc2ccccc2)[nH]c(=O)c1-c1ccccc1 | u | 10µM* | 0%[57.5 µM] | 8% | -4
O=C(Cn1nnc(-c2ccccc2)n1)N1CCC(c2nc3ccccc3s2)CC1 | x | x | x | x | 7
CC(C)CC(=O)Nc1ccc2oc(-c3cccnc3)nc2c1 | u | u | -39% | 7% | 1
CC1CCC/C(=C(\C#N)c2nc(-c3cc4ccccc4oc3=O)cs2)C1 (configuration not stated) | u | 3.2µM* | -12% | -20% | -4
C[C@@H](N)C(=O)O | x | x | x | 21µM*! | x
O=C(COC(=O)c1ccccc1[N+](=O)[O-])c1ccc2c(c1)OCO2 | 11% | u | -38% | 21% | 0
C/C(=N\OC(=O)c1ccccc1)c1cc(-c2ccc(Cl)cc2)no1 | 1% | 2.8µM* | i | -19% | -1
CC(=O)N(c1nc(CSc2nnc(C3CC3)n2C2CC2)cs1)c1ccc(C)cc1C | x | x | x | x | 0
CCCCn1c(SCC(=O)Nc2cc(C)[nH]n2)nc2ccsc2c1=O | -14% | 0% | -19% | 23% | -1
CC(=O)NCCc1nc2cc(NC(=O)c3ccc([N+](=O)[O-])cc3)ccc2n1C | 15% | 6.3µM* | i | -6% | -7
SMILES | p53 reactivator | BRCA1 expr up | PTHR1 ag | RGS4 inh | LDHA inh
Cc1cc(C)cc(NC(=O)Nc2ccc3c(c2)CCC3)c1 | 6% | 52% | i | 32% | -5
O=[N+]([O-])c1ccc(/C=C/c2ccncc2)cc1 | 4% | 10µM* | i | 12% | -6
CSc1ccccc1OCc1cc(C(=O)N(C)Cc2ccc3nsnc3c2)no1 | -14% | u | -33% | 27% | -9
CC(=O)Nc1cccc(OCC(=O)Nc2ccccc2)c1 | u | u | i | -28% | -3
COc1ccc(CNC(=O)Nc2cccc(Cl)c2)cc1 | 23% | 7.1µM* | -31% | 13% | -1
COc1ccc(Nc2nc(C(=O)OCC(=O)c3cccc(OC)c3)cs2)cc1 | x | x | x | x | 5
CSC(C)C(=O)Nc1ccc(C)c(I)c1 (configuration not stated) | x | x | x | x | 11
N=c1oc2ccccc2cc1C(=O)NC1CCCCCC1 | 6% | 4.5µM* | i | -5% | -4
O=C(N=C1N=C2C=CC=CN2Cc2ccccc21)c1ccc(S(=O)(=O)N2CCOCC2)cc1 | u | 10µM* | -46% | 15% | -2
O=C1NC(=O)C(=CC=Cc2ccccc2)S1 | x | 10µM* | -35% | x | -15
C=CCNC(=O)NC(=O)CNc1cc(C(F)(F)F)cc(C(F)(F)F)c1 | x | x | x | x | 2
